The record followed here is PubChem BioAssay (NCATS).

SMILES strings stand for the structures. Unmarked numbers belong to inactive results. Results filed as inconclusive are left out. The source made the active and inactive calls. Unless noted, calls follow the shape of the dose curve; as a rule, active = well fitted curve in the direction sought with a large enough effect; inconclusive = small, poorly fitted or top-dose-only effect, or another doubt; inactive = no such curve, though single readings can be large; an effect the other way counts as inactive or inconclusive.

For experiment [1], the target named is Calcium and integrin-binding protein 1 (Homo sapiens) (UniProt Q99828). Description: Confirmatory qHTS for Identification of Calcium Integrin Binding Protein 1 (CIB1) Competitor (AID 1508617). Also: potency is read from the fitted curve at half-maximal effect; nearly all actives have a fitted effect of over 65% in size. Summed up:
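Compounds at up to 114 uM final met 1 uM GST-tagged CIB1 for 15 min at room temperature (HEPES pH 7.4, 5 mM CaCl2). FITC-labelled alphaIIb peptide, 100 nM, added; polarization read after 15 min more.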

Experiment [2] in a line: Validation of Assay for Modulators of Lamin A Splicing (AID 1459; active = well fitted curve in the direction sought with a large enough effect in the signal ratio; the % refers to the signal ratio;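 also: cells exposed to compound for two days before reading; 0% is about no effect; ratio rise marks activators and ratio drop marks inhibitors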). In outline: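 HeLa S3 lamin A-EGFP/DsRed2 stable clone, 600 cells/well, Opti-MEM 2% FBS; compounds by pin tool; 48 hrs, 37 °C/5% CO2; Acumen 488 nm scan, objects 10-100 um; GFP/RFP intensity ratio.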
The target in experiment [3] is DNA repair nuclease/redox regulator APEX1 (Homo sapiens) (UniProt P27695). Description: qHTS Validation Assay for Inhibitors of the Human Apurinic/apyrimidinic Endonuclease 1 (APE1) (AID 1705;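 also: TAMRA fluorescence gain over two minutes as APE1 cuts a quenched THF abasic duplex; series mostly up to about 57 µM; % is scaled to controls: 0 for no effect and ±100 for the full control effect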). In outline:
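qHTS, 1536-well. APE1 + cpd 15 min RT → 50 nM TAMRA/BHQ-2 THF-abasic dsDNA substrate → kinetic fluorescence, 3 reads/60 s; delta(read3−read1) = reaction progress. No-enzyme buffer = negative control.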

A short description of experiment [4]: Counterscreen for APE1 Inhibitors: Fluorescent Dye Displacement Validation Assay (AID 1707).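 Also: plate controls were ThO with dsDNA and no compound for no effect and ThO without dsDNA for full effect.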 Summed up:
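Counterscreen flags promiscuous DNA binders: compounds displacing ThO from duplex DNA (abasic THF site, 50 nM) reduce 540 nm emission (480 nm excitation). ThO 250 nM final; Tris-HCl pH 7.5 with NaCl, MgCl2 and Tween-20.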

For experiment [5], the target named is Endonuclease 4 (Escherichia coli (strain K12)) (UniProt P0A6C1). Description: Counterscreen for APE1 Inhibitors: qHTS Validation Assay for Inhibitors of Endonuclease IV (AID 1708). Also: % is scaled to controls: 0 for no effect and ±100 for the full control effect. In outline:
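Incision of a double-stranded 50 nM TAMRA/BHQ-2 abasic substrate was followed kinetically (525/598 nm, reads every 60 s) after 15 min enzyme–compound preincubation with 2 nM EndoIV in pH 7.5 Tris buffer with MgCl2, DTT and Tween-20; concentration-response format.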

Experiment [6] in a line: qHTS for differential inhibitors of proliferation of Plasmodium falciparum line 7G8 (AID 1815).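 Also: parasite growth measured after three days of incubation; plate controls were vehicle wells for no effect and reference inhibitor wells for full effect.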
The nature of experiment [7]: qHTS for differential inhibitors of proliferation of Plasmodium falciparum line GB4 (AID 1816).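 Also: parasite growth measured after 72 h incubation; 0% = vehicle DMSO and -100% = reference inhibitor.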 The following applies: Potency: Plasmodium falciparum GB4 proliferation inhibition.
Experiment [8] in a line: qHTS for differential inhibitors of proliferation of Plasmodium falciparum line 3D7 (AID 1876).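 Also: parasite growth measured after three days of culture; 0% = vehicle wells and -100% = reference inhibitor wells.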
Experiment [9] in a line: qHTS for differential inhibitors of proliferation of Plasmodium falciparum line D10 (AID 1877).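 Also: parasites grown with compound for 72 h before DNA staining; plate controls were vehicle wells for no effect and reference inhibitor wells for full effect.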
Experiment [10] is described as follows: qHTS for differential inhibitors of proliferation of Plasmodium falciparum line Dd2 (AID 1882).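 Also: series mostly up to about 29 µM; plate controls were DMSO vehicle for no effect and 0.29 µM artemisinin for full effect; nearly all actives have a fitted effect of over 65% in size.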 The following applies: Potency: Plasmodium falciparum Dd2 proliferation inhibition. In outline:
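SYBR Green DNA fluorescence (ex 485, em 535 nm) after overnight lysis quantifies parasite growth; compound exposure lasted 72 h at 37 C on infected red cells at 2.5% hematocrit, 0.3% parasitemia (final). Artemisinin 0.29 uM and vehicle wells define normalization.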

Experiment [11] in a line: qHTS for differential inhibitors of proliferation of Plasmodium falciparum line W2 (AID 1883).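 Also: parasites grown with compound for 72 h before lysis and staining; 0% = vehicle wells and -100% = control inhibitor wells.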 The following applies: Potency: Plasmodium falciparum W2 proliferation inhibition.
Experiment [12] in a line: qHTS for differential inhibitors of proliferation of Plasmodium falciparum line HB3 (AID 1886).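 Also: parasites grown with compound for 72 h before SYBR Green readout; plate controls were vehicle for no effect and reference inhibitor for full effect.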 The following applies: Potency: Plasmodium falciparum HB3 proliferation inhibition.
The target of experiment [13] is Ferritin light chain (Equus caballus) (UniProt P02791). Description: qHTS Validation Assay for Identification of Novel General Anesthetics (AID 2323). Also: series mostly up to about 77 µM; % is scaled to controls: 0 for no effect and ±100 for the full control effect. Summed up:
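Fluorescence at 535 nm (excitation 380 nm) reported loss of 1-AMA binding to horse-spleen apoferritin (10 uM) in PBS with 50% saturated 1-aminoanthracene, after 10 min room-temperature incubation with compound; values from Hill fits of normalized response.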

Experiment [14] deals with ATP-dependent DNA helicase Q1 (Homo sapiens) (UniProt P46063). Description: qHTS Validation Assay for Inhibitors of RecQ-Like Dna Helicase 1 (RECQ1) (AID 2353).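 Also: plate controls were DMSO vehicle for no effect and enzyme-free control for full effect.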 In outline: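 RECQ1T1 50 nM; forked duplex (20 bp + 30-nt ss tails) 200 nM, ATP 2 mM final; pH 8.0, 2 mM MgCl2, 2.5 ug/ml poly(dI-dC); 15 min compound preincubation; discontinuous kinetic read over 2 h at RT.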

Experiment [15] in a line: Validation screen for small molecules that induce DNA re-replication in MCF 10A normal breast cells (AID 463097). Also: 0% is about no effect; nearly all actives have a fitted effect of over 60% in size. Summed up:
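Image-based qHTS: normal breast cells are incubated with compound for 48 hr, stained with Hoechst, and scanned for total nuclear fluorescence. Compounds raising the fraction of nuclei with elevated DNA content count as re-replication inducers.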

Experiment [16] in a line: Quantitative high throughput screen for delayed death inhibitors of the malarial parasite plastid, 48 hour incubation (AID 488752). Also: % is scaled to controls: 0 for no effect and ±100 for the full control effect; nearly all actives have a fitted effect of over 65% in size. In outline:
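First, compound was pinned into RPMI 1640 medium containing 0.5% Albumax. Next, reporter-parasite-infected erythrocytes were added to 2% hematocrit and 0.1% parasitemia. After 48 h at 37 C under 5% CO2, luciferase detection reagent was added and luminescence read.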

For experiment [17], the target named is M-phase phosphoprotein 8 (Homo sapiens) (UniProt Q99549). Description: qHTS Validation Assay for Inhibitors for MPP8 Chromodomain Interactions with Methylated Histone Tails (AID 488949).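 Also: 50 nM MPP8 with 50 nM peptide preformed then compounds added for 30 min; AlphaScreen signal from MPP8 chromodomain bound to biotinylated H3K9me3 peptide; top concentration of the series differs between compounds; % is scaled to controls: 0 for no effect and ±100 for the full control effect; nearly all actives have a fitted effect of over 55% in size.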 In outline:
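50 nM MPP8 + 50 nM b-H3K9me3 peptide, PBS pH 7.4/0.01% Tween-20, 30 min RT; + cpd 30 min RT; + AlphaScreen donor/Ni-chelate acceptor beads 10 ug/mL final, 30 min dark; luminescence read.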

Experiment [18] addresses Thyrotropin-releasing hormone receptor (Homo sapiens) (UniProt P34981). Description: qHTS for Small Molecule Agonists and Allosteric Enhancers of Human TRH Receptor: Validation Screen for Agonists (AID 493127;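 active = calcium activation more than 3 SD above the typical response in the agonist read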;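 also: intracellular calcium rise by fluo-8 fluorescence before TRH EC20 addition; 0% is about no effect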). The following applies: TRH receptor agonist cell assay; at 2 µM; hits give high values. In outline: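 Compounds are added by online pintool to dye-loaded TRHR cells while fluorescence is recorded every second. A rise in calcium signal during the agonist read marks activation; a later 10 nM TRH addition (EC20) serves the separate enhancer mode.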

The target of experiment [19] is Galactokinase (Homo sapiens) (UniProt P51570). Description: qHTS Validation Assay for Inhibitors of Human Galactokinase (GALK) (AID 493189). Also: 0% is about no effect. In outline:
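5 nM GALK / 100 uM galactose / 35 uM ATP, 20 mM HEPES pH8.0, 5 mM MgCl2, 60 mM NaCl, 1 mM DTT, 0.01% BSA (final). RT 1 h; Kinase-Glo Plus luminescence.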

Experiment [20] in a line: Validation screen for small molecules that induce DNA re-replication in SW480 colon adenocarcinoma cells (AID 504364). Also: 0% is about no effect. In outline: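 Image-based qHTS: compounds were incubated with SW480 cells for 48 hr, nuclei stained with Hoechst, and per-nucleus fluorescence intensity scanned to flag cells with excess DNA content.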
Experiment [21] deals with Thyrotropin receptor (Homo sapiens) (UniProt P16473). Description: qHTS Assay for Antagonists of the Thyroid Stimulating Hormone Receptor (AID 488980). Also: series mostly up to about 58 µM; 0% is about no effect. Summed up: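 Readout is cAMP by HTRF competition between cellular cAMP and cAMP-d2 for a cryptate-labelled antibody. Antagonism was assessed in TSHR-transfected HEK293 cells stimulated with 4 nM TSH (EC80, final) in the presence of RO 20-1724.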

Experiment [22] in a line: qHTS Assay for Modulators of Human Peripheral Myelin Protein 22 (PMP22) Expression/Activity (AID 1967; active = well fitted curve in the direction sought with a large enough effect in the signal ratio; the % refers to the signal ratio;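 also: 0% = untreated cells and 100% end not stated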). In outline:
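Luminescence ratio of Pmp22 promoter-driven green luciferase to EF-alpha-driven red luciferase, in engineered mouse MSC80 Schwann cells, served as read-out. Compounds were incubated 24h; untreated cells defined 0% Activity; curves were classified by r2, magnitude and activity.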

The nature of experiment [23]: Quantitative high throughput screen for delayed death inhibitors of the malarial parasite plastid, 96 hour incubation (AID 488745).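 Also: luciferase-expressing P. falciparum in erythrocytes at 2% hematocrit and 0.1% parasitemia; series mostly up to about 29 µM; % is scaled to controls: 0 for no effect and ±100 for the full control effect; nearly all actives have a fitted effect of over 70% in size.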 Summed up:
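Readout is firefly luciferase luminescence from an integrated reporter in P. falciparum; lower signal marks inhibited growth. Cultures at 2% hematocrit and 0.1% parasitemia were treated with compound across two generations (96 h, 37 C, 5% CO2).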

ATP-dependent DNA helicase Q1 (Homo sapiens), sequence (P46063 whole entry, looked up): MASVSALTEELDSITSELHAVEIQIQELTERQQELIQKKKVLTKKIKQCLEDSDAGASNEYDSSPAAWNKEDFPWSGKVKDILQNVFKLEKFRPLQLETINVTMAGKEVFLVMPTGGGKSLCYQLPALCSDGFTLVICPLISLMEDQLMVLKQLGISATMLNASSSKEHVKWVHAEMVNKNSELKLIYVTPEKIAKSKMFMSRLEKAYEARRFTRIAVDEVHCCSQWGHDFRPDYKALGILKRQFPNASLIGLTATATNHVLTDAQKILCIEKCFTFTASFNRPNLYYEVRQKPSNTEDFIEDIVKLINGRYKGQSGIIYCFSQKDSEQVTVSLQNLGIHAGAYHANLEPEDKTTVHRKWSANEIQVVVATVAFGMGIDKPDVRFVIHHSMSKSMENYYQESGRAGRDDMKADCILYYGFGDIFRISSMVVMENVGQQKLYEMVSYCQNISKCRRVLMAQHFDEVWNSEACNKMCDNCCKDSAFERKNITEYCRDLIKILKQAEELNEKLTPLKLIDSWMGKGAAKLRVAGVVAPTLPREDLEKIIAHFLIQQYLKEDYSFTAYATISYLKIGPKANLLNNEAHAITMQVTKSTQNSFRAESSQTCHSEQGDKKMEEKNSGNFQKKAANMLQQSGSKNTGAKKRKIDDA
M-phase phosphoprotein 8 (Homo sapiens), sequence (Q99549 whole entry, looked up): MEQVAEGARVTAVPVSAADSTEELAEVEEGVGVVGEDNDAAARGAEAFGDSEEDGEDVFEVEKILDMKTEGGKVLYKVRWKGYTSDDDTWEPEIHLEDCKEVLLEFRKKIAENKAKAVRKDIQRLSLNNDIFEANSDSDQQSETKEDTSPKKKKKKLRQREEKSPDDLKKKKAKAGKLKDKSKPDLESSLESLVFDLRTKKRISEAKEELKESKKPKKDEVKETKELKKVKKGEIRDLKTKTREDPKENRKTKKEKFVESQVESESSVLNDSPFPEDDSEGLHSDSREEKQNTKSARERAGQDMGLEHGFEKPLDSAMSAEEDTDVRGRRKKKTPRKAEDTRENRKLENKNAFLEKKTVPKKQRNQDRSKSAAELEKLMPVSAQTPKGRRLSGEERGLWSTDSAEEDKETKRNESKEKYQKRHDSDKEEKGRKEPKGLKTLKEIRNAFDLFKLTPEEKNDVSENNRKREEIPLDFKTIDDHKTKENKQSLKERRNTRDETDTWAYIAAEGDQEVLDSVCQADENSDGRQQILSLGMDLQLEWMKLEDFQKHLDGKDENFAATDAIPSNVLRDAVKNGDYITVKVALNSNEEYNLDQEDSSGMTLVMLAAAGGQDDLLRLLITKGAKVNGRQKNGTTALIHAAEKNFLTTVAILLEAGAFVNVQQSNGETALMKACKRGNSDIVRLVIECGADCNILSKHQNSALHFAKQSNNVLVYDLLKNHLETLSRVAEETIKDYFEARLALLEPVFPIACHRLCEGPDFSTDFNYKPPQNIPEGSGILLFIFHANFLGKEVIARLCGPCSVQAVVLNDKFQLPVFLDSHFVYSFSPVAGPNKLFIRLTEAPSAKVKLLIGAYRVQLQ
Galactokinase (Homo sapiens), sequence (P51570 whole entry, looked up): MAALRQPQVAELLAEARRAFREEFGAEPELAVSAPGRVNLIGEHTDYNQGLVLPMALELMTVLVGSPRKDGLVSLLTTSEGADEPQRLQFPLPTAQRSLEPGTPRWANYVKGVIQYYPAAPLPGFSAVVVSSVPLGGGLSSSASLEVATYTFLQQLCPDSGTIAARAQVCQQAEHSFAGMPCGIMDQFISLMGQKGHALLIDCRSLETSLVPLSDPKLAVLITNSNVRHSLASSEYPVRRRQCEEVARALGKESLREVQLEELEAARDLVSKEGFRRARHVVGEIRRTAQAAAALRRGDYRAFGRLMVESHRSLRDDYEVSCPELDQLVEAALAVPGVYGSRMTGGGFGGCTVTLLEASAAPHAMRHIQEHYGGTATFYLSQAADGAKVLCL
Thyrotropin-releasing hormone receptor (Homo sapiens), sequence (P34981 whole entry, looked up): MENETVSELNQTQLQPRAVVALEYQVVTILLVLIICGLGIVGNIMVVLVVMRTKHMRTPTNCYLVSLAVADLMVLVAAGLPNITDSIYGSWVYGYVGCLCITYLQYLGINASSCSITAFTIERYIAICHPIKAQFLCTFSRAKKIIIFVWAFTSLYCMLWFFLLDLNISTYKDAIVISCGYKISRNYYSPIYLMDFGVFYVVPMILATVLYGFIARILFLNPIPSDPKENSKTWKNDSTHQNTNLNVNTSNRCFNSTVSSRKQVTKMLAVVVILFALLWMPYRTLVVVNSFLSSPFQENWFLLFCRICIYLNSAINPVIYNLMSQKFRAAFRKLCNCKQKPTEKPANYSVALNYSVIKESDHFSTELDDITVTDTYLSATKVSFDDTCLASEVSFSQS
DNA repair nuclease/redox regulator APEX1 (Homo sapiens), sequence (P27695 whole entry, looked up): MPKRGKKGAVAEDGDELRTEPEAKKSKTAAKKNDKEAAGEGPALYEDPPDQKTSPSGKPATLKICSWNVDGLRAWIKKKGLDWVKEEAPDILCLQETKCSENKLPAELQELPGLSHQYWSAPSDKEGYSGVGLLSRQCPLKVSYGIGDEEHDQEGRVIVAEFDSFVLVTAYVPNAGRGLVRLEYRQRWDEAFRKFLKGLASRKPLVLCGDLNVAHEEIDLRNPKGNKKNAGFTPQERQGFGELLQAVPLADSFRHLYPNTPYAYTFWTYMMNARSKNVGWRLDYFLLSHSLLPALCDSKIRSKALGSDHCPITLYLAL
Ferritin light chain (Equus caballus), sequence (P02791 2-175 limits assumed): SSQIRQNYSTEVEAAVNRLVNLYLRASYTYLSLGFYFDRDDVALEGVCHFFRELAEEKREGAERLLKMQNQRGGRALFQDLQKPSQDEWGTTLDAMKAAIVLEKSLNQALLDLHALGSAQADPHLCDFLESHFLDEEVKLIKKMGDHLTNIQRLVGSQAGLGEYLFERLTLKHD
Thyrotropin receptor (Homo sapiens), sequence (P16473 whole entry, looked up): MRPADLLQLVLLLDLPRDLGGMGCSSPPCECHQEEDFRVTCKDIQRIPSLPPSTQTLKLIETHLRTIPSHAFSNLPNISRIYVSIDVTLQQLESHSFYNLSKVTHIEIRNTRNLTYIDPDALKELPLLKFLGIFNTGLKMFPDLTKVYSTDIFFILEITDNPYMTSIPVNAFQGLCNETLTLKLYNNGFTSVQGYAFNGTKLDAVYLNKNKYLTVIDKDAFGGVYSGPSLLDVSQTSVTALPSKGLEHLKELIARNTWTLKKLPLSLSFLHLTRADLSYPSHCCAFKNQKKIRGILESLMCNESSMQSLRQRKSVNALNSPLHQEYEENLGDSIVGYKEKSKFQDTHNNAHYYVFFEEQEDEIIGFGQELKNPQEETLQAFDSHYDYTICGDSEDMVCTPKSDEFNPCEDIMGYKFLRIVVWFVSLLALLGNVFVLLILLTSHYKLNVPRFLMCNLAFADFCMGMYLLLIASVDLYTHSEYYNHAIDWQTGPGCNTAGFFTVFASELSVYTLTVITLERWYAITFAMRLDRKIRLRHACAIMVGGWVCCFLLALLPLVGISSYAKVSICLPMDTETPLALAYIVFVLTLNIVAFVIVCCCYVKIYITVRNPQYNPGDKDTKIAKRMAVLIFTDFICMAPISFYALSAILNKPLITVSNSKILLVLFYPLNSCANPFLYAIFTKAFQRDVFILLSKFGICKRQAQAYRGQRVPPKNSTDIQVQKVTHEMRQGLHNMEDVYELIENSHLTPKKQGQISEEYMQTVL
Calcium and integrin-binding protein 1 (Homo sapiens), sequence (Q99828 whole entry, looked up): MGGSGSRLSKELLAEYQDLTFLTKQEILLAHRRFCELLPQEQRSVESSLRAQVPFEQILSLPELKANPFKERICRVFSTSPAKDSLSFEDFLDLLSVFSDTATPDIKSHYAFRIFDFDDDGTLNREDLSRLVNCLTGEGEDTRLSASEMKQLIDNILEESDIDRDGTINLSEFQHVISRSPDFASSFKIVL

In the case of `COc1ccccc1Nc1cc2ccccc2c(=O)[nH]1`, the Potency in experiment [1] was 39.8 µM (active).

As for `OC[C@H]1O[C@@H](n2cnc3c(Nc4ccccc4)ncnc32)[C@H](O)[C@H]1O`, the result in [2], in experiment [5], in experiment [13], in experiment [15], in experiment [19] and in experiment [20] was inactive. For the same compound, the Potency result in experiment [3], in [4], in experiment [6], in experiment [7], in experiment [8] and in experiment [9] was “inactive” in each case. Besides, the Potency entry in experiment [10], in experiment [11], in experiment [12], in experiment [14], in experiment [16] and in [17] was “inactive” throughout. Moreover, the activation in [18] is 0.188%.

Regarding `CNCC[C@@H](Oc1ccc(C(F)(F)F)cc1)c1ccccc1`, the outcome in [2], in [5], in [21], in experiment [19] and in experiment [20] was inactive. Moreover, the Potency result in experiment [4], in experiment [14] and in experiment [17] was “inactive” throughout. Also, in [18], the activation is 18.7%.

Consider `C[C@H]1CC2[C@@H]3CCC4=CC(=O)C=C[C@]4(C)[C@@]3(Cl)[C@@H](O)C[C@]2(C)[C@@]1(O)C(=O)CO` (stereo partly specified), for which the compound was classed as inactive in experiment [2], in experiment [5], in experiment [22], in experiment [13], in experiment [15] and in experiment [19]. Also, the result in experiment [20] was inactive. Moreover, the Potency result in experiment [3], in experiment [4], in experiment [8], in [9], in [10] and in [14] was “inactive” each time. For the same compound, the Potency result in experiment [23], in [16] and in [17] was “inactive” in each case. The activation in experiment [18] is 0.25%.
